Results filed as inconclusive are left out. Where a call stands in place of a potency, no number is given. Active and inactive are the calls of the source. The call rests on the fitted dose curve; in most records, active means well fitted cell-killing curve with a large enough effect; inconclusive means small, poorly fitted or top-dose-only effect; inactive means flat fitted curve, though single readings scatter.
assay: Cell Viability - LYMP2-007 (AID 979); settings: LYMP2-007 lymphoblastoid cell viability; series mostly up to 92.2 µM;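 further: cells exposed to compound for 24 h before reading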
Method in brief: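 Luminescent ATP signal (CellTiter-Glo) serves as the viability read-out after 24 hr compound treatment of lymphoblastoid cells in complete medium at 37 C. Concentration-response data were fitted to the Hill equation to give AC50 values.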
Further: nearly all actives have a fitted effect of over 60% in size.
Potency means the concentration at half of the fitted maximal effect.

Row | Structure (SMILES) | Potency
1 | Oc1ccc2cc(SSc3ccc4cc(O)ccc4c3)ccc2c1 | 39.8 µM (active)
2 | Nc1ccc2cc3ccccc3cc2c1 | inactive
3 | CN(C)c1ccc(C2(c3ccc(N(C)C)cc3)OC(=O)c3cc(N(C)C)ccc32)cc1 | inactive
4 | Cc1cc(Nc2ccc(O)cc2)ccc1N | 31.6 µM (active)
5 | CO[C@H]1/C=C/O[C@@]2(C)Oc3c(C)c(O)c4c(O)c(c5c(c4c3C2=O)NC2(CCN(CC(C)C)CC2)N=5)=NC(=O)/C(C)=C\C=C\[C@H](C)[C@H](O)[C@@H](C)[C@@H](O)[C@@H](C)[C@H](OC(C)=O)[C@@H]1C | inactive
6 | Cc1cc(O)c(C(C)(C)C)cc1Sc1cc(C(C)(C)C)c(O)cc1C | 31.6 µM (active)
7 | C=C(C)c1ccccc1 | inactive
8 | O=C1OC2(c3cc(Br)c(O)c(Br)c3Oc3c2cc(Br)c(O)c3Br)c2c(Cl)c(Cl)c(Cl)c(Cl)c21 | inactive
9 | C=CC(=O)OCCOCCOC(=O)C=C | 25.1 µM (active)
10 | C/C=C1\C(=O)C[C@H]2[C@@H]3CCC4=CC(=O)CC[C@]4(C)[C@H]3CC[C@]12C | inactive
11 | O=C1OC(O)C(C(Cl)Cl)=C1Cl (stereo not given) | 25.1 µM (active)
12 | CNc1ccc(O)cc1 | 6.31 µM (active)
13 | CC(=O)Nc1ccc(C(=O)CCl)cc1 | 6.31 µM (active)
14 | CCC(C)Nc1ccc(NC(C)CC)cc1 (stereo not given) | 5.01 µM (active)
15 | O=C=Nc1ccc(Cc2ccc(N=C=O)cc2)cc1 | inactive
16 | c1ccc2c(c1)ccc1cc3c(ccc4ccccc43)cc12 | inactive
17 | c1ccc2c(c1)-c1cccc3c1c-2cc1ccccc13 | inactive
18 | O=[N+]([O-])c1cc([N+](=O)[O-])c2ccc(S(=O)(=O)O)cc2c1O | inactive
19 | O=Cc1ccc(Cl)c(Cl)c1 | inactive

assay: Cell Viability - LYMP2-008 (AID 980); settings: LYMP2-008 lymphoblastoid cell viability, qHTS; series mostly up to 92.2 µM
Method in brief: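 qHTS, human lymphoblastoid line, 2500 cells/well; 5 hr preincubation, 24 hr compound, 37 C. CellTiter-Glo ATP luminescence. AC50 via Hill equation. Tetraoctylammonium bromide positive control.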

Row | Structure (SMILES) | Potency
20 | Nc1ccc2cc3ccccc3cc2c1 | inactive
21 | CN(C)c1ccc(C2(c3ccc(N(C)C)cc3)OC(=O)c3cc(N(C)C)ccc32)cc1 | inactive
22 | Cc1cc(Nc2ccc(O)cc2)ccc1N | 50.1 µM (active)
23 | CO[C@H]1/C=C/O[C@@]2(C)Oc3c(C)c(O)c4c(O)c(c5c(c4c3C2=O)NC2(CCN(CC(C)C)CC2)N=5)=NC(=O)/C(C)=C\C=C\[C@H](C)[C@H](O)[C@@H](C)[C@@H](O)[C@@H](C)[C@H](OC(C)=O)[C@@H]1C | inactive
24 | Cc1cc(O)c(C(C)(C)C)cc1Sc1cc(C(C)(C)C)c(O)cc1C | 31.6 µM (active)
25 | C=C(C)c1ccccc1 | inactive
26 | C=CC(=O)OCCOCCOC(=O)C=C | 31.6 µM (active)
27 | O=C1OC(O)C(C(Cl)Cl)=C1Cl (stereo not given) | 25.1 µM (active)
28 | CNc1ccc(O)cc1 | 7.94 µM (active)
29 | CC(=O)Nc1ccc(C(=O)CCl)cc1 | 6.31 µM (active)
30 | CCC(C)Nc1ccc(NC(C)CC)cc1 (stereo not given) | 3.98 µM (active)
31 | O=C=Nc1ccc(Cc2ccc(N=C=O)cc2)cc1 | inactive
32 | c1ccc2c(c1)ccc1cc3c(ccc4ccccc43)cc12 | inactive
33 | c1ccc2c(c1)-c1cccc3c1c-2cc1ccccc13 | inactive
34 | O=[N+]([O-])c1cc([N+](=O)[O-])c2ccc(S(=O)(=O)O)cc2c1O | inactive
35 | O=Cc1ccc(Cl)c(Cl)c1 | inactive

— PubChem BioAssay (NCATS)
